What all share (assay): DAPPL (digital affinity profiling via proximity ligation, sequencing); 10 mM Tris-HCl pH 7.5, 50 mM NaCl, 1 mM DTT, 4% glycerol, room temperature, 30 min; GST-TFs on glutathione beads, 16-mer random dsDNA library, 0.1% formaldehyde crosslink after washing; high values mean tight binding
In experiment [1] the target is T1, FLI1 (Homo sapiens, UniProt Q01543 1-452).
T1 sequence: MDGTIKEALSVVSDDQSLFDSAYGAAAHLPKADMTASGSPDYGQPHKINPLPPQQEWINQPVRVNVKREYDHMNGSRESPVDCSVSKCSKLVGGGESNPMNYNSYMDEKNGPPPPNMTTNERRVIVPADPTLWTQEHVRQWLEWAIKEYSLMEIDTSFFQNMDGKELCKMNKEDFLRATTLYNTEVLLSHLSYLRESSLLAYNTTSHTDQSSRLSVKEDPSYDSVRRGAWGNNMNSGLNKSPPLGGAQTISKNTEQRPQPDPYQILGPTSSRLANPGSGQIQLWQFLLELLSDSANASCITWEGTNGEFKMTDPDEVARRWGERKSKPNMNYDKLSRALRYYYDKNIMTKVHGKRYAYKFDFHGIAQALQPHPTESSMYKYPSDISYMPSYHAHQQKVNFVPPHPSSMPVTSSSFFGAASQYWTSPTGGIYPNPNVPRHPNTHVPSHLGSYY
The conditions noted are these: protein: recombinant; tags: N-terminal GST; dsDNA, one strand shown. In outline:
(§1)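 Binding signal is given per hexamer as its read frequency for a factor divided by its frequency in the tag-only sample. GST-fused human transcription factors were expressed in yeast, captured on glutathione beads, barcoded with DNA and pooled with that sample, then incubated with 200 nmole of a 16-mer random double-stranded DNA library in Tris/NaCl/DTT/glycerol buffer for 30 min at room temperature. The pools were then washed, crosslinked, proximity-ligated, amplified by PCR and sequenced on an Illumina NextSeq500.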

For experiment [2], the target named is T2, ELK1 (Homo sapiens, UniProt P19419 1-428).
T2 sequence: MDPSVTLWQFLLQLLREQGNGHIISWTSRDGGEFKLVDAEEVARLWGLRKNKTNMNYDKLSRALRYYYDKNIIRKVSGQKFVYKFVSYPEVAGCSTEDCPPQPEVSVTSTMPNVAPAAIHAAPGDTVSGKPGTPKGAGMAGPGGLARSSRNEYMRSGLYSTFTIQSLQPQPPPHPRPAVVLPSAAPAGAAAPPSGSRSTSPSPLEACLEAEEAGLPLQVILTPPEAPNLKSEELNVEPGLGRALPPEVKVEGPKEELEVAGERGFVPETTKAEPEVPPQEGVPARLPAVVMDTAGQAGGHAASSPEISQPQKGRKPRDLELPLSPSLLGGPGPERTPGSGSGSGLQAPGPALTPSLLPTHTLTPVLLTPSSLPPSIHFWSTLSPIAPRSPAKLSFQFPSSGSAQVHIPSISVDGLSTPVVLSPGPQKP
The conditions noted are these: protein: recombinant; tags: N-terminal GST; dsDNA, one strand shown. In outline:
as §1

The target of experiment [3] is T3, GABPA (Homo sapiens, UniProt Q06546 1-454).
T3 sequence: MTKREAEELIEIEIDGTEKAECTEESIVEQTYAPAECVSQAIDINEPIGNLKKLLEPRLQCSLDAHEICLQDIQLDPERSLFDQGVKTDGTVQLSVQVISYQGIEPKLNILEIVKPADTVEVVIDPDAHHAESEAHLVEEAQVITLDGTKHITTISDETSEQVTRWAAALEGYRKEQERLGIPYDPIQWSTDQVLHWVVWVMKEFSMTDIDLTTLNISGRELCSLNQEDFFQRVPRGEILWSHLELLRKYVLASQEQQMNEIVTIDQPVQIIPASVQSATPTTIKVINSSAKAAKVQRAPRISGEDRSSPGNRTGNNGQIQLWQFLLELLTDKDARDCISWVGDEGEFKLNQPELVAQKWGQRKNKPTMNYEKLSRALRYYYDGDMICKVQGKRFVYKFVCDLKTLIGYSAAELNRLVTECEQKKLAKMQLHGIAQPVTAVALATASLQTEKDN
The conditions noted are these: protein: recombinant; tags: N-terminal GST; dsDNA, one strand shown. In outline:
as §1

The target in experiment [4] is T4, ERG (Homo sapiens, UniProt P11308 1-479).
T4 sequence: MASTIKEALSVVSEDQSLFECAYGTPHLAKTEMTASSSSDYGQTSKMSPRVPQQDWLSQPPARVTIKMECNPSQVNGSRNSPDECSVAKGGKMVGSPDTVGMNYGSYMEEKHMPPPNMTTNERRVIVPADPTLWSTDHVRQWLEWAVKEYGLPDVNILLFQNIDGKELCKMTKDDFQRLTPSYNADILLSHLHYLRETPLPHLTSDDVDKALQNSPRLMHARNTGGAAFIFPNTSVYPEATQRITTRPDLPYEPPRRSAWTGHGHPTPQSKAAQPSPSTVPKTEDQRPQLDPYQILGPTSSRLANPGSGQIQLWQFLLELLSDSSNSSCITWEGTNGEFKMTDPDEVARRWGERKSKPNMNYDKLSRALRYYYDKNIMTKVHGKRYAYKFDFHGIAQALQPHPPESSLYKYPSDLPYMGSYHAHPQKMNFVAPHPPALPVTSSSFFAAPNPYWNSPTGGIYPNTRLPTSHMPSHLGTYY
To be noted: protein: recombinant; tags: N-terminal GST; dsDNA, one strand shown. In outline: as §1

The target in experiment [5] is ELF1 (Homo sapiens, UniProt P32519 1-619). The conditions noted are these: protein: recombinant; tags: N-terminal GST; dsDNA, one strand shown. In outline: as §1
Chain of ELF1 (P32519 whole entry): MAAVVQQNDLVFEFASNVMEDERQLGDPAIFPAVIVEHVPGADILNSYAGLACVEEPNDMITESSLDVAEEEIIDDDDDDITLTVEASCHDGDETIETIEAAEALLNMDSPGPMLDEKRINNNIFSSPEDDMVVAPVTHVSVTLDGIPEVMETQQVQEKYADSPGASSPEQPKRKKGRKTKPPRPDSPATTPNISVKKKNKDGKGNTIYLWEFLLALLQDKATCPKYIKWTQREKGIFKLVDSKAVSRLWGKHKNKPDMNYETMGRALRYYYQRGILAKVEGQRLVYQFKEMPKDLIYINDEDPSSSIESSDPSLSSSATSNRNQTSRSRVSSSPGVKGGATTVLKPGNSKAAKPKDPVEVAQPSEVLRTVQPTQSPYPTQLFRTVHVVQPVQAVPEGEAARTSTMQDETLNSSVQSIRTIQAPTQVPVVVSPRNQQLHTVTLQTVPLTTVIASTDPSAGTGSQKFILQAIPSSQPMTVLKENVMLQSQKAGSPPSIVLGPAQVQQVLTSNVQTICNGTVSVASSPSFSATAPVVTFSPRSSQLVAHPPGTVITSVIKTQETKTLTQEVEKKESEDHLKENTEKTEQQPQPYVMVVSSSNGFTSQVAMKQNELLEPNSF
Experiment [6] has as its target T5, EHF (Homo sapiens, UniProt Q9NZC4 1-300).
T5 sequence: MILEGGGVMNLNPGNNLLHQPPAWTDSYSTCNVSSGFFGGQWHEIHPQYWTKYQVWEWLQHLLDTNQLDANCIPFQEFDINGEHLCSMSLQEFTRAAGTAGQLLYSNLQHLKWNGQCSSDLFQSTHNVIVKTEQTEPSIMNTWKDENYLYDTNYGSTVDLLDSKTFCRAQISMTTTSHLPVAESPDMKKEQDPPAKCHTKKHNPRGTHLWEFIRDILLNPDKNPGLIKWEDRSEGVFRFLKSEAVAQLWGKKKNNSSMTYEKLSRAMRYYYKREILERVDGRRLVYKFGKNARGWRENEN
To be noted: protein: recombinant; tags: N-terminal GST; dsDNA, one strand shown. In outline: as §1

For experiment [7], the target named is SPIB (Homo sapiens, UniProt Q01892 1-262). The conditions noted are these: protein: recombinant; tags: N-terminal GST; dsDNA, one strand shown. In outline: as §1
Chain of SPIB (Q01892 whole entry): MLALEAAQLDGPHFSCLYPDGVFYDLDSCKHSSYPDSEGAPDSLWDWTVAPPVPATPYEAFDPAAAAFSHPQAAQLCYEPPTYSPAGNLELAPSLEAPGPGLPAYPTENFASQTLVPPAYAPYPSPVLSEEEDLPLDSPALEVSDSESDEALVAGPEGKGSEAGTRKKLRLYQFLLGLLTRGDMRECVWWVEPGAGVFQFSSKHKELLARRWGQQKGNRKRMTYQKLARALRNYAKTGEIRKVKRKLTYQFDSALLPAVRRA
In experiment [8] the target is T6, ELK3 (Homo sapiens, UniProt P41970 1-407).
T6 sequence: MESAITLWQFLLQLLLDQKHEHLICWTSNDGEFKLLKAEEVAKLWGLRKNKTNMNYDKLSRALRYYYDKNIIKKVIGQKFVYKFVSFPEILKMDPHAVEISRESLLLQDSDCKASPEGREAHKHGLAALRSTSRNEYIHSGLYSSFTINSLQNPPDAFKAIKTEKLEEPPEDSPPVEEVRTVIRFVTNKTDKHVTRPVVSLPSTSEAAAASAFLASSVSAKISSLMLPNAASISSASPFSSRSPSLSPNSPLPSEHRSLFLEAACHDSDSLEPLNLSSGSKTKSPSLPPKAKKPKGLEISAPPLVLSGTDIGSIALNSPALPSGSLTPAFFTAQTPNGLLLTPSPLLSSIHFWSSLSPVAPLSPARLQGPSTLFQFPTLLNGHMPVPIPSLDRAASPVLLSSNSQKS
To be noted: protein: recombinant; tags: N-terminal GST; dsDNA, one strand shown. In outline: as §1

Experiment [9] concerns the target T7, FEV (Homo sapiens, UniProt Q99581 1-238).
T7 sequence: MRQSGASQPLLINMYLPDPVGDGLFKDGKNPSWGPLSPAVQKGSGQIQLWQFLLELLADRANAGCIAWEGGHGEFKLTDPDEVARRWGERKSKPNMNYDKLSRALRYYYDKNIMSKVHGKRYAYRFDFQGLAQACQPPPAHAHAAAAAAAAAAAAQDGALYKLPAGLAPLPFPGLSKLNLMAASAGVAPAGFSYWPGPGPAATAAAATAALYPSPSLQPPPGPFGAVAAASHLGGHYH
To be noted: protein: recombinant; tags: N-terminal GST; dsDNA, one strand shown. In outline: as §1

Experiment [10] deals with ETV5 (Homo sapiens, UniProt P41161 1-510). To be noted: protein: recombinant; tags: N-terminal GST; dsDNA, one strand shown. In outline:
as §1

Experiment [11] addresses HSF1 (Homo sapiens, UniProt Q00613 1-529). The conditions noted are these: protein: recombinant; tags: N-terminal GST; chain copies: 3; dsDNA, one strand shown. In outline: as §1
For experiment [12], the target named is ELF4 (Homo sapiens, UniProt Q99607 1-663). The conditions noted are these: protein: recombinant; tags: N-terminal GST; dsDNA, one strand shown. In outline:
as §1

In experiment [13] the target is ETV1 (Homo sapiens, UniProt P50549 1-477). To be noted: protein: recombinant; tags: N-terminal GST; dsDNA, one strand shown. In outline:
as §1

In experiment [14] the target is SPI1 (Homo sapiens, UniProt P17947 1-270). To be noted: protein: recombinant; tags: N-terminal GST; dsDNA, one strand shown. In outline:
as §1

In experiment [15] the target is T8, ELK4 (Homo sapiens, UniProt P28324-2 1-405).
T8 sequence: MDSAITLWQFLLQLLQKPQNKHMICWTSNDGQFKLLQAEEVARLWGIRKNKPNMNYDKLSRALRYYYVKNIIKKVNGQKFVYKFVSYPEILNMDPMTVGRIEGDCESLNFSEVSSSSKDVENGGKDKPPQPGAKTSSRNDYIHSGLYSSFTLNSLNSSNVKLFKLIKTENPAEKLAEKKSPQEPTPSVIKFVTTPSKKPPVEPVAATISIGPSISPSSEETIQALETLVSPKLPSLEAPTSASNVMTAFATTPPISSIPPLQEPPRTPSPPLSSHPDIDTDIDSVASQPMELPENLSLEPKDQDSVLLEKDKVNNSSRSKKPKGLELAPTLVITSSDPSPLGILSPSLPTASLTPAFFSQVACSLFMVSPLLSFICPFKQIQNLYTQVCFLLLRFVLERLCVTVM
To be noted: protein: recombinant; tags: N-terminal GST; dsDNA, one strand shown. In outline: as §1

Experiment [16] addresses T9, ELF3 (Homo sapiens, UniProt P78545 1-371).
T9 sequence: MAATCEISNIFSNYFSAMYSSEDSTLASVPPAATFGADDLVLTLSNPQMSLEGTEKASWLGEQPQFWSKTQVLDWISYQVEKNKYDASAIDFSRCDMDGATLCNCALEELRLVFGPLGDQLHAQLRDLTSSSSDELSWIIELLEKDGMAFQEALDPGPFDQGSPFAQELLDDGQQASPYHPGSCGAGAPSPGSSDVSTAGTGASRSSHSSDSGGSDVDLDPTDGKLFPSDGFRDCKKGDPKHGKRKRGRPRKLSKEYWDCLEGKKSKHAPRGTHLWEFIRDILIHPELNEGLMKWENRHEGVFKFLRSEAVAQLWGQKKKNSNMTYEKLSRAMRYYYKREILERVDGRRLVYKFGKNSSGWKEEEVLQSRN
The conditions noted are these: protein: recombinant; tags: N-terminal GST; dsDNA, one strand shown. In outline: as §1

Chain of ETV5 (P41161 whole entry): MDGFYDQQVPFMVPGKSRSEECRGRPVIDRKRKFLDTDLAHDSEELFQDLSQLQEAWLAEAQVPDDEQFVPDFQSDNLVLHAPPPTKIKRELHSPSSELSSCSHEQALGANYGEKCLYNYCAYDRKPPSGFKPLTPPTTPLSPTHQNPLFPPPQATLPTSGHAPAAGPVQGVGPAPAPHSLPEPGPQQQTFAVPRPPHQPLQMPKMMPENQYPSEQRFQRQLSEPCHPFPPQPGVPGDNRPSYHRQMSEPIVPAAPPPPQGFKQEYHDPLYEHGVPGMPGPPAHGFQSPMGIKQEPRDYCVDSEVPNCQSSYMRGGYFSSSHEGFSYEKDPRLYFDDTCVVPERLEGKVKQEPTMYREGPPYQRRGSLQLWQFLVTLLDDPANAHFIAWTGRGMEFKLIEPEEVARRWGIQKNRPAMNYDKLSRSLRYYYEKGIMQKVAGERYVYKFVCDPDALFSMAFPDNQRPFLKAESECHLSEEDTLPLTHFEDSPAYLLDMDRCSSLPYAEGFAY
Chain of ELF4 (Q99607 whole entry): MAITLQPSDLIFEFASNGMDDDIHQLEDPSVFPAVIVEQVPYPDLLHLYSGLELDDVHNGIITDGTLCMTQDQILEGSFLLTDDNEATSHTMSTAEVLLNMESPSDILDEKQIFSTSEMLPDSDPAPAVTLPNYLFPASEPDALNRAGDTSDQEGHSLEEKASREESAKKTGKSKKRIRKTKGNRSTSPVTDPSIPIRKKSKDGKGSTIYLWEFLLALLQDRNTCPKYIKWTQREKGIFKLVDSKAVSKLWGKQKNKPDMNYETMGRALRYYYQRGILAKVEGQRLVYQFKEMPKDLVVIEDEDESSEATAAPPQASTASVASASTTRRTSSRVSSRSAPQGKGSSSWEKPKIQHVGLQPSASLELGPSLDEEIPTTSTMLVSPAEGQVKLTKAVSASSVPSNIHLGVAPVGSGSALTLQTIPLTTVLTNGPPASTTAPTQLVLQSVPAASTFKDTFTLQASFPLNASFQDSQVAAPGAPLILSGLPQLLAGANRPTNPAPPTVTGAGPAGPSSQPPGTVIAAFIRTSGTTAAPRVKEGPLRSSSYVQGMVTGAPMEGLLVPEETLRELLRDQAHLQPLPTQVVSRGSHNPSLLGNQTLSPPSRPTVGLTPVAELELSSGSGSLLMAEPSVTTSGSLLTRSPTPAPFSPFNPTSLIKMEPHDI
Chain of HSF1 (Q00613 whole entry): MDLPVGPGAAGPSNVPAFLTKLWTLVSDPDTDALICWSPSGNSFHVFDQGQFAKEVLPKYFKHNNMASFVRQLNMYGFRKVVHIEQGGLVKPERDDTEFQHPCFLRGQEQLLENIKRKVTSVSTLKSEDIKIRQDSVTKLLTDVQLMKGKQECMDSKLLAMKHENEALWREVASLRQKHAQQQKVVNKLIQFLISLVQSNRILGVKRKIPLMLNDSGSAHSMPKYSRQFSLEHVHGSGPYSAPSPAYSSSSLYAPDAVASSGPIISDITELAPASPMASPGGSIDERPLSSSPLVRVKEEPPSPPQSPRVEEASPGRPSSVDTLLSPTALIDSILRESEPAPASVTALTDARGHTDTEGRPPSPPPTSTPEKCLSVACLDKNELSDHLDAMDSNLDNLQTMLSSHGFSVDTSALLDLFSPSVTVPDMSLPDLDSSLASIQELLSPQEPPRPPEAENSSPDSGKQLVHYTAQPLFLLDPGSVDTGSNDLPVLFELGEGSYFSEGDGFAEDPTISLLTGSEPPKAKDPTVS
Chain of ETV1 (P50549 whole entry): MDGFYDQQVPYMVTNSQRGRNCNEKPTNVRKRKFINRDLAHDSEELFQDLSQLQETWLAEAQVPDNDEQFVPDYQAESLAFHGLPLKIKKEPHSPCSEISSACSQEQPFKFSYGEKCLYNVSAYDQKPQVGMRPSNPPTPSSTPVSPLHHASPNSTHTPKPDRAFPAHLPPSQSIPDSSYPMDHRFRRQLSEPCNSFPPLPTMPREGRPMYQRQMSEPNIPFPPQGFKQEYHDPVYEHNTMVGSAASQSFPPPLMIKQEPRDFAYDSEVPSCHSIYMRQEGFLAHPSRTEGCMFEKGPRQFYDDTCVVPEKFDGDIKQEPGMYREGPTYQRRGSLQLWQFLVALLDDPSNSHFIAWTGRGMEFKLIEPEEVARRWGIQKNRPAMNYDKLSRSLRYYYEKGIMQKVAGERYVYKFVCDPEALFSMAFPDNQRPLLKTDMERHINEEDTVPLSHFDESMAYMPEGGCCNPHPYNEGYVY

As to AGCATC, the binding signal in experiment [1] is 1.03 fold enrichment (6-mer frequency, TF over GST control); in experiment [2], 1.12 fold enrichment (6-mer frequency, TF over GST control); in experiment [3], 1.03 fold enrichment (6-mer frequency, TF over GST control); in experiment [4], 1.04 fold enrichment (6-mer frequency, TF over GST control); in experiment [5], 1.02 fold enrichment (6-mer frequency, TF over GST control); in experiment [6], 1.02 fold enrichment (6-mer frequency, TF over GST control). The binding signal was 1.02 fold enrichment (6-mer frequency, TF over GST control) in experiment [7]; 1.1 fold enrichment (6-mer frequency, TF over GST control) in [8]; 1.07 fold enrichment (6-mer frequency, TF over GST control) in [9]; 1.03 fold enrichment (6-mer frequency, TF over GST control) in experiment [10]; 1.02 fold enrichment (6-mer frequency, TF over GST control) in experiment [11]; 1.02 fold enrichment (6-mer frequency, TF over GST control) in [12]. Further, in [13], the binding signal was 1.08 fold enrichment (6-mer frequency, TF over GST control).

In the case of CAAGCA, the binding signal was 1.1 fold enrichment (6-mer frequency, TF over GST control) in experiment [1]; 1.1 fold enrichment (6-mer frequency, TF over GST control) in [2]; 1.14 fold enrichment (6-mer frequency, TF over GST control) in experiment [3]; 1.07 fold enrichment (6-mer frequency, TF over GST control) in experiment [4]; 1.18 fold enrichment (6-mer frequency, TF over GST control) in experiment [5]; 1.02 fold enrichment (6-mer frequency, TF over GST control) in experiment [6]. In addition, the binding signal is 1.07 fold enrichment (6-mer frequency, TF over GST control) in experiment [14]; 1.06 fold enrichment (6-mer frequency, TF over GST control) in experiment [7]; 1.1 fold enrichment (6-mer frequency, TF over GST control) in experiment [8]; 1.13 fold enrichment (6-mer frequency, TF over GST control) in experiment [9]; 1.17 fold enrichment (6-mer frequency, TF over GST control) in experiment [10]; 1.03 fold enrichment (6-mer frequency, TF over GST control) in [11]. Also, the binding signal is 1.16 fold enrichment (6-mer frequency, TF over GST control) in experiment [12]; 1.14 fold enrichment (6-mer frequency, TF over GST control) in experiment [15]; 1.28 fold enrichment (6-mer frequency, TF over GST control) in [16]; 1.1 fold enrichment (6-mer frequency, TF over GST control) in experiment [13].

The values are drawn from publication PMC7862700, “An all-to-all approach to the identification of sequence-specific readers for epigenetic DNA modifications on cytosine”.
